The values below come from PubChem BioAssay (Tox21).

Experiment [1] can be described thus: cAMP Responsive Elements (CRE) small molecule antagonists, cell-based qHTS assay: qHTS cell viability counter screen (AID 2060913). Further: nearly all actives have a fitted effect of over 40% in size. In short, it runs like this:
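Cytotoxicity read in the same wells as the CRE-bla HEK293T antagonist assay: after 3 h compound with 0.25 uM NKH477 final and 2 h beta-lactamase substrate, CellTiter-Glo luminescence measured.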
Background: qHTS replaces the single test concentration by a dilution series.

Experiment [2] in a line: cAMP Responsive Elements (CRE) small molecule agonists, cell-based qHTS assay: qHTS cell viability counter screen (AID 2060914). Further: nearly all actives have a fitted effect of over 50% in size. In short, it runs like this: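 HEK 293T CRE-bla; DMEM + 10% dialyzed FBS, 25 mM HEPES; 18 h pre-incubation; compound 3 h, 37 °C/5% CO2; CellTiter-Glo added after reporter read; luminescence after 30 min RT.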

Records with an inconclusive call do not appear. A number with no mark means an inactive call. Activity calls are given as the source filed them. The call rests on the fitted dose curve; in most records, active means well fitted cell-killing curve with a large enough effect in the repeat runs; inconclusive means weak or mixed curves, or effect the other way; inactive means flat fitted curve, though single readings scatter.
On the % scale 0 is the no-effect control and ±100 the full control effect.

Take `CCCCOCCOCCSC#N`: the Potency result in experiment [1] and in experiment [2] was “inactive” in each case.

As for `NC1CCCCC1N` (stereo not given), the Potency result in experiment [1] and in experiment [2] was “inactive” throughout.

Take `CC[C@@H]1C[C@H](N(Cc2cc(C(F)(F)F)cc(C(F)(F)F)c2)C(C)=O)c2cc(C(F)(F)F)ccc2N1C(=O)OC(C)C`: the Potency entry in experiment [1] and in experiment [2] was “inactive” each time.

Take `Oc1ccc(Cc2ccccc2O)cc1`: the Potency entry in experiment [1] and in experiment [2] was “inactive” each time.

Consider `COC(CC(C)CCCC(C)(C)O)OC` (stereo not given), for which the Potency result in experiment [1] and in experiment [2] was “inactive” in each case.

For `O=C1CCCCCCCCCCCN1`, the Potency result in experiment [1] and in experiment [2] was “inactive” throughout.

On to `CCCCC(CC)COC(=O)CCCCCCCCC(=O)OCC(CC)CCCC` (stereo not given), for which the Potency result in experiment [1] and in experiment [2] was “inactive” throughout.

In the case of `Nc1ccc(S(=O)(=O)Nc2cnc3ccccc3n2)cc1`, the Potency entry in experiment [1] and in experiment [2] was “inactive” in each case.

For the compound `O=C(O)COC(=O)Cc1ccccc1Nc1c(Cl)cccc1Cl`, the Potency result in experiment [1] and in experiment [2] was “inactive” throughout.

As for `Cc1ccccc1C(N)=O`, the Potency entry in experiment [1] and in experiment [2] was “inactive” throughout.

For the compound `Brc1ccc(Br)c(Br)c1`, the Potency result in experiment [1] and in experiment [2] was “inactive” throughout.

As for `CCN1CCN(C(=O)N[C@@H](C(=O)N[C@@H]2C(=O)N3[C@@H]2SC(C)(C)[C@H]3C(=O)O)c2ccccc2)C(=O)C1=O`, the Potency result in experiment [1] and in experiment [2] was “inactive” throughout.

Consider `NC(=O)Cc1cccc2ccccc12`, for which the Potency entry in experiment [1] and in experiment [2] was “inactive” throughout.

Turning to `c1ccc(-c2nn[nH]n2)cc1`, the Potency entry in experiment [1] and in experiment [2] was “inactive” throughout.

Consider `Cc1cc(=O)oc2cc(O)cc(O)c12`, for which the Potency entry in experiment [1] and in experiment [2] was “inactive” throughout.

In the case of `CCCCC1C(=O)N(c2ccccc2)N(c2ccc(O)cc2)C1=O` (stereo not given), the Potency result in experiment [1] and in experiment [2] was “inactive” in each case.

As for `NC(=O)N1c2ccccc2CC(=O)c2ccccc21`, the Potency entry in experiment [1] and in experiment [2] was “inactive” throughout.

In the case of `O=C(c1ccc(F)cc1)C1CCN(CCn2c(=S)[nH]c3ccccc3c2=O)CC1`, the Potency entry in experiment [1] and in experiment [2] was “inactive” throughout.

Consider `Cn1ccc2cc3c(cc21)CCN3C(=O)Nc1cccnc1`, for which, in experiment [1], the viability change, negative = cytotoxic is -0.701% [at 18.9 µM]. In addition, the activity change, negative = cytotoxicity in experiment [2] is 3% [at 18.9 µM].

As to `Cc1cccc(C)c1`, the Potency result in experiment [1] and in experiment [2] was “inactive” in each case.

Regarding `CN(C)c1ccc(C(=N)c2ccc(N(C)C)cc2)cc1`, the Potency entry in experiment [1] and in experiment [2] was “inactive” throughout.

With `O=C(c1ccccc1)c1cc(Cl)ccc1O`, the Potency entry in experiment [1] and in experiment [2] was “inactive” throughout.

Regarding `O=C(O)c1cc(=O)c2ccccc2o1`, the Potency result in experiment [1] and in experiment [2] was “inactive” in each case.

As for `C(=C\c1ccccc1)/CN1CCN(C(c2ccccc2)c2ccccc2)CC1`, the Potency result in experiment [1] and in experiment [2] was “inactive” each time.

Take `O=C1C=CC(=O)O1`: the Potency entry in experiment [1] and in experiment [2] was “inactive” in each case.

With `CCC1(C)C(=O)N(Cl)C(=O)N1Cl` (stereo not given), the Potency entry in experiment [1] and in experiment [2] was “inactive” in each case.

`CC(=O)Nc1ccccc1C`: the Potency entry in experiment [1] and in experiment [2] was “inactive” each time.

With `NNc1nc(-c2ccccc2)cs1`, the Potency entry in experiment [1] and in experiment [2] was “inactive” each time.

With `Cc1cc(=O)[nH]c(=S)[nH]1`, the Potency result in experiment [1] and in experiment [2] was “inactive” throughout.

For `NCC(=O)CCC(=O)O`, the Potency entry in experiment [1] and in experiment [2] was “inactive” throughout.

In the case of `CCC(C)C(=O)OC` (stereo not given), the Potency result in experiment [1] and in experiment [2] was “inactive” throughout.

For `O=C(CCCCCCCCC#CI)Oc1ccccc1`, the Potency result in experiment [1] and in experiment [2] was “inactive” in each case.

For the compound `CCCCOc1ccc(CC(=O)NO)cc1`, the Potency result in experiment [1] and in experiment [2] was “inactive” in each case.

For the compound `O=C(CN1CCNCC1)NC1CCCCC1`, the Potency result in experiment [1] and in experiment [2] was “inactive” each time.

For the compound `C=C(C)C(=O)NCCC[N+](C)(C)C`, the Potency result in experiment [1] and in experiment [2] was “inactive” in each case.

As to `Nc1cc([N+](=O)[O-])cc(Cl)c1O`, the Potency entry in experiment [1] and in experiment [2] was “inactive” throughout.

As to `Oc1cc2ccccc2cc1O`, the Potency entry in experiment [1] and in experiment [2] was “inactive” throughout.

Regarding `COCCOC[C@H](CC1(C(=O)NC2CCC(C(=O)O)CC2)CCCC1)C(=O)Oc1ccc2c(c1)CCC2` (stereo not given in full), the Potency entry in experiment [1] and in experiment [2] was “inactive” each time.

Regarding `CC(C)CCCCCCCCCCCCCCC(=O)O`, the Potency entry in experiment [1] and in experiment [2] was “inactive” in each case.

In the case of `CCOC(=O)c1cnc2c(cnn2CC)c1NN=C(C)C`, the Potency result in experiment [1] and in experiment [2] was “inactive” throughout.

Regarding `CCOC=C(C(=O)OCC)C(=O)OCC`, the Potency result in experiment [1] and in experiment [2] was “inactive” throughout.

As for `COc1cc(C(=O)NCCCCCC(=O)O)cc(OC)c1OC`, the Potency entry in experiment [1] and in experiment [2] was “inactive” each time.

Consider `CC(=O)c1cccc([N+](=O)[O-])c1`, for which the Potency entry in experiment [1] and in experiment [2] was “inactive” throughout.

For `Cc1ccc(/C=N/n2c(-c3ccccc3)csc2=S)cc1`, the Potency result in experiment [1] and in experiment [2] was “inactive” throughout.

Take `O=C(O)c1ccccc1NCCc1ccccc1`: the Potency result in experiment [1] and in experiment [2] was “inactive” throughout.

With `SCCCCCCCCS`, the Potency entry in experiment [1] and in experiment [2] was “inactive” in each case.

Consider `CCCN(C1CCN(C(=O)C2CCNCC2)CC1)[C@@H]1CCc2ccc(OC)cc2C1`, for which the Potency entry in experiment [1] and in experiment [2] was “inactive” in each case.

For the compound `O=S(=O)(c1ccc(OCc2ccccc2)cc1)c1ccccc1O`, the Potency entry in experiment [1] and in experiment [2] was “inactive” each time.

Regarding `CC1CC(=O)NN=C1c1ccc(NCC(C)(C)NCC(O)COc2cc(Cl)ccc2C#N)cc1` (stereo not given), the Potency entry in experiment [1] and in experiment [2] was “inactive” throughout.

On to `CC(C)NCC(O)c1ccc(O)c(O)c1` (stereo not given), for which the Potency result in experiment [1] and in experiment [2] was “inactive” in each case.

For `CCCOC(=O)CCCCC(=O)OCCC`, the Potency result in experiment [1] and in experiment [2] was “inactive” in each case.

On to `Oc1ccc(C(c2ccc(O)cc2)C(Cl)(Cl)Cl)cc1`, for which the Potency result in experiment [1] and in experiment [2] was “inactive” throughout.

Turning to `CC(=O)OCCC1CCCCC1`, the Potency result in experiment [1] and in experiment [2] was “inactive” throughout.

With `[Cl][Nd]([Cl])[Cl]`, the Potency entry in experiment [1] and in experiment [2] was “inactive” each time.

As to `CCCCCCCCCCCCSCCOCCO`, the Potency result in experiment [1] and in experiment [2] was “inactive” each time.

In the case of `COCc1nnc(-c2ccc[n+]([O-])c2)n1-c1c(Cl)c(Cl)cc2[nH]c(=O)c(=O)[nH]c12`, the Potency entry in experiment [1] and in experiment [2] was “inactive” each time.

With `C=C(C)C(=O)NCCCN(C)C`, the Potency result in experiment [1] and in experiment [2] was “inactive” each time.

Consider `O=C(O)C1(C(=O)O)CCC1.[NH2-].[NH2-].[Pt+2]`, for which the Potency result in experiment [1] and in experiment [2] was “inactive” throughout.

In the case of `COC(=O)c1sccc1S(N)(=O)=O`, the Potency entry in experiment [1] and in experiment [2] was “inactive” throughout.

As for `CC1(C)[C@H]2CC[C@]1(C)[C@H](O)C2`, the Potency result in experiment [1] and in experiment [2] was “inactive” each time.
